# Data: PubChem BioAssay
# Activity calls are given as the source filed them.
# Tests used:
# [1] = tested on: Human papillomavirus type 1a protein E7 (residues 44-93); experiment: small molecules binding HPV E7 44-93 – biochemical, small-molecule microarray, residues 44-93, 635 nm fluorescence, primary screen (AID 1108); conditions: fluorescence 635 nm, higher = more signal;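 further: E7 fragment applied at 1 µg/mL in TBST for 1 h at 4 C; score combines spot fluorescence with its signal to noise ratio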
# [2] = hepatitis C replication reporter changes, two-sided – Huh7 cells, luciferase reporter, HCV replication inhibitor project, primary screen (AID 1109); conditions: Huh7 HCV replicon luciferase reporter, 48 h; higher = more signal;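 further: huh7 hepatoma cells harbouring a luciferase neomycin HCV replicon reporter; luciferase luminescence as measure of HCV replicon replication; test concentration not given here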
# [3] = molecular target: Left-right determination factor 2 (Homo sapiens) (UniProt O00292); experiment: small molecules binding LEFTY2 protein – biochemical, small-molecule microarray, 635 nm fluorescence scan, primary screen (AID 1110); conditions: higher = more signal
# [4] = molecular target: Calmodulin-1 (Homo sapiens) (UniProt P0DP23); experiment: small molecules binding calmodulin-1 with EGTA – biochemical, small-molecule microarray, Cy5-labelled CALM1, profiling panel (AID 1111); conditions: Cy5-CALM1 binding fluorescence, higher = more signal;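 further: labelled calmodulin applied in Tris saline Tween buffer holding calcium plus EGTA and DTT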
# [5] = molecular target: Calmodulin-1 (Homo sapiens) (UniProt P0DP23); experiment: small molecules binding Ca-loaded calmodulin-1 – biochemical, small-molecule microarray, Cy5-labelled CALM1, plus calcium, artefact control for SMM control-protein annotation, profiling panel (AID 1112); conditions: Cy5-CALM1 binding fluorescence, higher = more signal;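 further: score merges spot fluorescence with signal to noise from triplicate slides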
# [6] = probe aWnt5a binding to arrayed compounds – biochemical, biotinylated probe, 635/667 nm fluorescence, primary screen (AID 1113); conditions: small-molecule microarray, higher = more signal;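 further: score merges 667 nm fluorescence intensity with signal-to-noise per printed feature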
# [7] = probe aShh binding to arrayed compounds – biochemical, biotinylated probe, 635/667 nm fluorescence, primary screen (AID 1114); conditions: small-molecule microarray, higher = more signal;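 further: probe is biotin-labelled aShh protein from a stem cell growth factor screen; measures binding of labelled protein to compounds printed on the slide; score merges feature fluorescence at 667 nm with signal-to-noise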
# [8] = probe aNog binding to arrayed compounds – biochemical, biotinylated probe, 635/667 nm fluorescence, primary screen (AID 1115); conditions: small-molecule microarray, higher = more signal;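 further: probe is biotinylated aNog protein used at 0.15 µg/mL for 1 h at 4 C; z-score combines 667 nm fluorescence of each spot with its signal to noise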
# [9] = molecular target: Torsin-1A-interacting protein 1 (Homo sapiens) (UniProt Q5JTV8); experiment: compound microarray binding of lysate hLAP1 – cell lysate, small-molecule microarray, COS7 lysate, 635/667 nm fluorescence, primary screen (AID 1116); conditions: 635 nm fluorescence, higher = more signal
# [10] = molecular target: Alpha-bungarotoxin (Bungarus multicinctus) (UniProt P60615); experiment: compounds binding labelled alpha-BTX control protein – biochemical, small-molecule microarray, Alexa647 label, 635/667 nm fluorescence, artefact control for SMM control protein annotation, profiling panel (AID 1117); conditions: alpha-BTX-A647 binding fluorescence, higher = more signal
# Albumin (Bos taurus) = Albumin (Bos taurus) (UniProt P02769); experiment: compounds binding labelled BSA control protein – biochemical, small-molecule microarray, Alexa647 label, 635/667 nm fluorescence, artefact control for SMM control protein annotation, profiling panel (AID 1118); conditions: BSA-A647 binding, fluorescence 635 nm, higher = more signal;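 further: score merges 667 nm emission intensity and signal-to-noise per printed compound spot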
# [11] = probe aXIP binding to arrayed compounds – biochemical, NeuroSMM set, 635/667 nm fluorescence, primary screen (AID 1119); conditions: small-molecule microarray, higher = more signal, called active from +8 up or from −8 down;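 further: probe is the protein aXip251-270 applied at 1 µg/mL to compound-printed slides; binding of probe to printed compounds measured as 667 nm fluorescence plus signal to noise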
# [12] = probe aNOTCH3 binding on compound microarray – biochemical, small-molecule microarray, 635/667 nm fluorescence, primary screen (AID 1120); conditions: higher = more signal;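 further: probe is a biotin-tagged antibody raised against NOTCH3 rather than NOTCH3 protein; score merges spot fluorescence near 667 nm with spot signal to noise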
# [13] = probe aNOTCH2 binding on compound microarray – biochemical, small-molecule microarray, 635/667 nm fluorescence, primary screen (AID 1121); conditions: higher = more signal;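 further: score merges feature fluorescence read at 667 nm with its signal to noise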
# [14] = molecular target: Carbonic anhydrase 2 (Homo sapiens) (UniProt P00918); experiment: compounds binding carbonic anhydrase 2 – biochemical, small-molecule microarray, Alexa647-labelled CAII, profiling panel (AID 1122); conditions: CAII-A647 binding fluorescence, higher = more signal
# [15] = COS7 lysate on small-molecule microarray, probe aHis, 635 nm (AID 1123); conditions: COS7 cell lysate, fluorescence, higher = more signal;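 further: z-score combines 667nm fluorescence intensity with signal-to-noise per printed compound spot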
# [16] = probe aLAP1 signal on lysate-treated microarray – cell lysate, small-molecule microarray, COS7 lysate, primary screen (AID 1124); conditions: probe aLAP1, fluorescence, higher = more signal;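 further: lysate comes from COS7 cells expressing LAP1 and is applied at 0.3 µg/mL; score merges spot fluorescence near 667 nm with signal-to-noise over triplicate slides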
# Sam68 (KHDRBS1) = experiment: compounds binding KHDRBS1 protein – biochemical, small-molecule microarray, 635 nm fluorescence, primary screen (AID 1125); conditions: higher = more signal;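 further: score merges 667 nm channel intensity with signal to noise over triplicate slides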
# [17] = tested on: Chordin-like protein 2 (CHRDL2); experiment: compounds binding chordin-like 2 – biochemical, small-molecule microarray, 635 nm fluorescence, primary screen (AID 1126); conditions: fluorescence 635 nm, higher = more signal;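 further: printed compound slides probed with Chrdl2 protein at 4 µg/mL for 1 h at 4 C; score merges 667 nm emission intensity with signal to noise over three replicate slides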
# [18] = molecular target: Concanavalin-A (Canavalia ensiformis) (UniProt P02866); experiment: compounds binding concanavalin A lectin – biochemical, small-molecule microarray, Alexa647 label, 635 nm, artefact control for SMM control protein annotation, primary screen (AID 1127); conditions: ConA-A647 binding fluorescence, higher = more signal;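 further: z combines 667 nm emission intensity with signal-to-noise across three replicate slides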
# Concanavalin-A (Canavalia ensiformis), sequence (P02866 whole entry, looked up): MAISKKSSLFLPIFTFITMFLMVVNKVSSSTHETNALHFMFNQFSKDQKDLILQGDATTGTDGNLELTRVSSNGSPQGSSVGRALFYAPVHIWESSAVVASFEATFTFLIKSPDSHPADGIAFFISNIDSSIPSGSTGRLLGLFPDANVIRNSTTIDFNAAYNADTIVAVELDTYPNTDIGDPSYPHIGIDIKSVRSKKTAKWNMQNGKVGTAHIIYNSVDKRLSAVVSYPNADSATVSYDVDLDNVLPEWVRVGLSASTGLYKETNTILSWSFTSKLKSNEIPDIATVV
# Albumin (Bos taurus), sequence (P02769 whole entry, looked up): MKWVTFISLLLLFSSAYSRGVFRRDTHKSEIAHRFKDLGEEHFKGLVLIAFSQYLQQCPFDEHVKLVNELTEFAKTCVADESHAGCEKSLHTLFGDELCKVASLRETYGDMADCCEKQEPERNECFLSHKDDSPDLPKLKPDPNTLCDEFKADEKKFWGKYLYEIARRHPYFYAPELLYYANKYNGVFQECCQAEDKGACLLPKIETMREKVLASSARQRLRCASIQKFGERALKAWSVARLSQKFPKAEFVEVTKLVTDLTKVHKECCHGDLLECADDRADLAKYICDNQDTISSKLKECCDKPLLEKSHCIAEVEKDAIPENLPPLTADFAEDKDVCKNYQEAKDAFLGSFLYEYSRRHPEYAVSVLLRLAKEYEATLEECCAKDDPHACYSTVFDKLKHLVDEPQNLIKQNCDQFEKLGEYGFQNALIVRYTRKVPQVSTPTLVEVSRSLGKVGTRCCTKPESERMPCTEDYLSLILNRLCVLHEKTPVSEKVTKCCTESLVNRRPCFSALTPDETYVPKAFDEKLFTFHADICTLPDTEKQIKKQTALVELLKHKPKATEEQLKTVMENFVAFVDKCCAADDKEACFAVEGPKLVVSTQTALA
# Torsin-1A-interacting protein 1 (Homo sapiens), sequence (Q5JTV8 whole entry, looked up): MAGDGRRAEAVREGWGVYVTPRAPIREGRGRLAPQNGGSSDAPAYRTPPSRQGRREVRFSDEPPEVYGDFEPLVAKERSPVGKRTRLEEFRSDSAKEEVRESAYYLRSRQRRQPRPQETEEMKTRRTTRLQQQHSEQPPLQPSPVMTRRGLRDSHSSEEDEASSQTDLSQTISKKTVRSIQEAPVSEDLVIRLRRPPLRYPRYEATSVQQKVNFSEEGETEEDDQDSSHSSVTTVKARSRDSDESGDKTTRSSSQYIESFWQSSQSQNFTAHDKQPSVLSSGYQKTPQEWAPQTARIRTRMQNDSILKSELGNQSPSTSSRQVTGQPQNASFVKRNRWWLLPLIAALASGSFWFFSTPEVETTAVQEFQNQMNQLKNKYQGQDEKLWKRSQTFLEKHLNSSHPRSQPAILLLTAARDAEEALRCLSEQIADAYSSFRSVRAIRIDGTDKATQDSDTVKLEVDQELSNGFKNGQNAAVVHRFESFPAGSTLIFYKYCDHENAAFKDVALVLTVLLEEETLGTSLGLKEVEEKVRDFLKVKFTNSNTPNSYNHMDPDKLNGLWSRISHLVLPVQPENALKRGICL
# Alpha-bungarotoxin (Bungarus multicinctus), sequence (P60615 whole entry, looked up): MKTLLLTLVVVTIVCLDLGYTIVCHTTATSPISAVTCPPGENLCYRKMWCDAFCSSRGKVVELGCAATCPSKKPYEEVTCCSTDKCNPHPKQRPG
# Left-right determination factor 2 (Homo sapiens), sequence (O00292 whole entry, looked up): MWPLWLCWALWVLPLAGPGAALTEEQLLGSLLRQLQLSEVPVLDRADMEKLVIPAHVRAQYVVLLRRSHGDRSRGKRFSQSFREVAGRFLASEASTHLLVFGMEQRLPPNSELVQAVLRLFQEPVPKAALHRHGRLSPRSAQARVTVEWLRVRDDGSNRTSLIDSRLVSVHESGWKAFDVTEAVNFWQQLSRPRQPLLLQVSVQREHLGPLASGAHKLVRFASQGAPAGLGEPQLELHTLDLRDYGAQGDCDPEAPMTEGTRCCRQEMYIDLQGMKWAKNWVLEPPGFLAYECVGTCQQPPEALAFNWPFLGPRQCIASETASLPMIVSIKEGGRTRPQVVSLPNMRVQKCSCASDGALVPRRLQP
Structure (SMILES),composite z-score [1],z-score [2],composite z-score [3],composite z-score [4],composite z-score [5],composite z-score [6],composite z-score [7],composite z-score [8],composite z-score [9],composite z-score [10],composite z-score (Albumin (Bos taurus)),composite Z-score [11],composite z-score [12],composite z-score [13],composite z-score [14],composite z-score [15],composite z-score [16],composite z-score (Sam68 (KHDRBS1)),composite z-score [17],composite z-score [18]
Cc1ccc(S(=O)(=O)N[C@@H]2COC(=O)[C@@H](C)COC(=O)CC=C[C@H]2C)cc1,-0.534,0.264,0.449,-0.0682,-0.523,-0.0222,-0.157,-0.0489,0.216,0.293,-0.0824,-0.145 (inactive),0.135,-0.162,-0.006,-0.0704,-0.0424,-0.181,0.379,0.457
C[C@H](ON=C1[C@H]2CCn3c(=O)n(-c4ccccc4)c(=O)n3[C@H]2[C@H](O)[C@@H]2O[C@H]12)c1cn([C@H](CO)Cc2ccccc2)nn1,0.345,-2.91,0.605,1.15,-0.444,-0.0179,-0.195,0.0637,-0.168,0.104,0.426,-0.285 (inactive),-0.0788,-0.0888,0.407,0.183,0.29,0.168,0.388,1.06
CCOC(=O)[C@H](Cc1ccccc1)NC(=O)CCC1CC(OC(=O)NCCc2ccc(F)cc2)CC2(CCCC(COC(=O)NCCOC)O2)O1 (stereo not given in full),1.4,0.686,0.529,0.276,-0.109,-0.116,0.131,0.0853,0.979,0.574,0.257,0.0225 (inactive),0.0525,-0.157,0.0121,1.07,0.148,1.32,0.657,0.404
COc1ccc(C#C[C@@H]2C=C[C@H](OC(C)=O)[C@@H](COC(C)=O)O2)cc1,0.318,-2.21,0.591,-0.268,-0.534,-0.2,-0.0471,-0.208,0.257,0.193,0.18,-0.153 (inactive),-0.0077,-0.153,0.61,0.759,-0.019,0.112,0.867,0.536
CC(CCC(=O)OC[C@H]1O[C@H](C#Cc2ccccc2)C=C[C@@H]1Oc1ccc(C)cc1)=NO[C@H](C)c1cn([C@H](CO)Cc2ccccc2)nn1,0.53,-1.57,0.423,0.0827,-0.0351,-0.0924,-0.138,0.0169,-0.166,-0.0686,0.276,0.392 (inactive),-0.0847,-0.0966,-0.0419,0.757,0.0395,1.12,0.569,0.79
COC(=O)[C@H](C)NC(=O)CCC1CC(OC(=O)NCc2ccc3c(c2)OCO3)CC2(CCCC(COC(=O)NCCc3ccccc3OC)O2)O1 (stereo not given in full),0.776,-0.941,0.0048,-0.173,0.351,-0.219,-0.206,-0.0653,0.561,0.253,0.159,0.0923 (inactive),-0.125,-0.0646,0.472,1.36,0.117,0.735,-0.0443,-0.706
Cc1cc2c(nc1C)CCCN2CC(O)CN1CCCc2nc(C)c(C)cc21,0.142,-0.107,0.368,0.239,-0.322,0.308,0.699,0.568,3.26,1.42,-0.293,2.34 (inactive),0.308,0.054,0.798,1.21,0.446,0.651,0.633,0.879
CO[C@H]1COC(=O)[C@@H](C)COC(=O)[C@H](COCc2ccccc2)NC(=O)CC=C[C@H]1C,-1.39,-0.292,1.23,-3.3,-3.53,-0.247,0.0062,0.0139,-0.526,-0.445,-1.04,2.09 (inactive),-0.0077,-0.135,-0.551,-1.73,-0.81,-1.17,1.22,-3.77
COC(=O)[C@H](C)NC(=O)CCC1CC(OC(=O)NCc2cccc3ccccc23)CC2(CCCC(COC(=O)NCC(c3ccccc3)c3ccccc3)O2)O1 (stereo not given in full),1.32,-0.977,0.889,-0.0132,-0.265,-0.0185,-0.273,-0.0157,0.345,0.0226,0.576,-0.171 (inactive),0.0242,-0.0895,0.553,1.27,0.433,1.32,-0.087,0.423
CCN1C(=O)[C@@H]2[C@H]3C(=CC[C@@H]2C1=O)C1(OCCCO1)[C@H]1O[C@H]1[C@H]3O,1.38,-4.67,0.352,0.669,-0.536,0.0293,-0.304,0.194,1.27,0.857,0.488,0.369 (inactive),0.162,-0.0948,0.429,2.12,0.251,1.29,0.333,1
COC(=O)CC=C[C@@H](C)[C@@H](C=NOC(C)CN1CCCc2nc(C)c(C)cc21)OC (stereo not given in full),0.633,-0.256,0.517,0.539,-0.733,0.133,-0.223,-0.291,0.106,1.43,0.0374,0.0236 (inactive),0.0833,-0.176,-0.0864,0.132,-0.201,0.263,0.377,0.458
